From PubChem BioAssay (EPA / NIEHS)
Results filed as inconclusive are left out. The source made the active and inactive calls. How the source made its calls, unless noted: active means hit-call score of the fitted dose curve at least 0.9, where 1 is the maximum; inconclusive means response in the unintended direction; inactive means score below 0.9.

Assays:
[1] = TOX21_p53_BLA_p2_viability: Viability Assessment in the Tox21 HCT-116 p53 Agonism Beta-lactamase Assay, Phase 2 (AID 2283591);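 further: actives lower the ATP signal meaning cytotoxicity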
How it was run: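 HCT-116 p53-bla cells (4000/well) rested 5 h at 37C, then received compounds in DMSO (217-fold dilution) for 16 h at 37C, 5% CO2. After the CCF4 read, CellTiter-Glo was added; ATP luminescence was read after 30 min at room temperature.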

[2] = molecular target: Cellular tumor antigen p53 (Homo sapiens) (UniProt P04637); experiment: TOX21_p53_BLA_p2_ratio: Tox21 HCT-116 p53 Agonism Beta-lactamase Assay, Ratio, Phase 2 (AID 2283592)
Chain of Cellular tumor antigen p53 (Homo sapiens) (P04637 whole entry, looked up): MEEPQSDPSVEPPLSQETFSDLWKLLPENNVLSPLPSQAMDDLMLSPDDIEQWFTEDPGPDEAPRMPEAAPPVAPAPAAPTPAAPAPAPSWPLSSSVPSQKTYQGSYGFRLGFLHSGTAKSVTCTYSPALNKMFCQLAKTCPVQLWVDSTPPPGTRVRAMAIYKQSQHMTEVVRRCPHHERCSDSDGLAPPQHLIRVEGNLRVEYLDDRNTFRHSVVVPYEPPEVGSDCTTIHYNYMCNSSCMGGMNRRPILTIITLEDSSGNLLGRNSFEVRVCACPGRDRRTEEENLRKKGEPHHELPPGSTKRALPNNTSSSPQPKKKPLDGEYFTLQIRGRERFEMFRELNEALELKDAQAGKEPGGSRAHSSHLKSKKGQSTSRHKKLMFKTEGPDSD
How it was run: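 Gain-of-signal p53 agonism was scored from the beta-lactamase FRET ratio (460/530 nm, 405 nm excitation) in HCT116 cells treated 16 h at 37C, 5% CO2, with DMSO serving as negative control and baseline.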

[3] = TOX21_p53_BLA_p3_viability: Viability Assessment in the Tox21 HCT-116 p53 Agonism Beta-lactamase Assay, Phase 3 (AID 2283593)
How it was run: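 HCT-116 cells (4000/well) rested 5 h at 37C, then got DMSO compounds by pin tool (217-fold dilution) for 16 h at 37C, 5% CO2. After the bla read, CellTiter-Glo was added and luminescence read at 30 min, room temperature.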

[4] = molecular target: Cellular tumor antigen p53 (Homo sapiens) (UniProt P04637); experiment: TOX21_p53_BLA_p3_ratio: Tox21 HCT-116 p53 Agonism Beta-lactamase Assay, Ratio, Phase 3 (AID 2283596)
How it was run: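 HCT116 p53-bla cells (4000/well) given compound in DMSO (217-fold dilution) after 5 h, incubated 16 h at 37C. CCF4-AM substrate 2 h at room temperature; 460/530 nm emission ratio, gain fitted against DMSO.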

[5] = TOX21_p53_BLA_p4_viability: Viability Assessment in the Tox21 HCT-116 p53 Agonism Beta-lactamase Assay, Phase 4 (AID 2283597);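 further: hits lower the luminescence signal meaning cytotoxicity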
How it was run: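 Following a 16 h exposure at 37C, the treated HCT116 wells were first read for the FRET ratio. They were then lysed with CellTiter-Glo, and ATP luminescence was recorded after 30 min at room temperature.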

[6] = molecular target: Cellular tumor antigen p53 (Homo sapiens) (UniProt P04637); experiment: TOX21_p53_BLA_p5_ratio: Tox21 HCT-116 p53 Agonism Beta-lactamase Assay, Ratio, Phase 5 (AID 2283599)
How it was run: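 HCT-116 cells carrying a p53-inducible beta-lactamase reporter were seeded at 4000 cells/well and dosed after 5 h with compound in DMSO (217-fold dilution). After 16 h at 37C, CCF4-AM substrate was added for 2 h, and the 460/530 nm emission ratio was scored as gain-of-signal versus DMSO.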

[7] = TOX21_p53_BLA_p5_viability: Viability Assessment in the Tox21 HCT-116 p53 Agonism Beta-lactamase Assay, Phase 5 (AID 2283600)
How it was run: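 After the 460/530 nm beta-lactamase measurement, the wells received an ATP-detection luciferase reagent; signal was read 30 min later at RT. Compound treatment lasted 16 h on cells pre-incubated 5 h post-seeding.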

[8] = molecular target: Cellular tumor antigen p53 (Homo sapiens) (UniProt P04637); experiment: TOX21_p53_BLA_p4_ratio: Tox21 HCT-116 p53 Agonism Beta-lactamase Assay, Ratio, Phase 4 (AID 2283601)
How it was run: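 HCT116 cells carrying an inducible beta-lactamase reporter were plated at 4000 cells/well, rested 5 h, then exposed to compounds in DMSO (217-fold dilution) for 16 h at 37C. CCF4-AM substrate was loaded 2 h at room temperature; 460/530 nm emission ratio scored gain-of-signal versus DMSO.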

[9] = TOX21_PR_BLA_Followup_Agonist_viability: Viability Assessment in the Tox21 HEK293 Progesterone Receptor (PR) Agonism Beta-lactamase Follow-Up Assay (AID 2283935);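 further: signal loss means lower viability so actives are cytotoxic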
How it was run: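 PR-UAS-bla HEK293T cells in 2% charcoal-stripped FBS medium, plated 6 hr before compound addition, exposed 16 hr at 37C. Viability read by CellTiter-Glo ATP luminescence after 30 min at room temperature, in the same wells as the beta-lactamase readout.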

[10] = TOX21_PR_BLA_Followup_Antagonist_viability: Viability Assessment in the Tox21 HEK293 Progesterone Receptor (PR) Antagonism Beta-lactamase Follow-Up Assay (AID 2283936);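 further: hits lower the luminescence signal meaning cytotoxicity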
How it was run: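 PR-UAS-bla HEK293T cells (3,000/well, 2% charcoal-stripped FBS) given compound plus R5020 agonist, 16 h at 37C. CellTiter-Glo added after bla read, 30 min at room temperature; luminescence loss indicates cytotoxicity.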

PGR (gene 5241) = PGR (gene 5241) (UniProt P06401); experiment: TOX21_PR_LUC_Followup_Antagonist: Tox21 HEK293 Progesterone Receptor (PR) Antagonism Luciferase Follow-Up Assay (AID 2283938);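 further: curve fitted upward as signal gain over DMSO baseline despite antagonist label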
Chain of PGR (gene 5241) (P06401 whole entry, looked up): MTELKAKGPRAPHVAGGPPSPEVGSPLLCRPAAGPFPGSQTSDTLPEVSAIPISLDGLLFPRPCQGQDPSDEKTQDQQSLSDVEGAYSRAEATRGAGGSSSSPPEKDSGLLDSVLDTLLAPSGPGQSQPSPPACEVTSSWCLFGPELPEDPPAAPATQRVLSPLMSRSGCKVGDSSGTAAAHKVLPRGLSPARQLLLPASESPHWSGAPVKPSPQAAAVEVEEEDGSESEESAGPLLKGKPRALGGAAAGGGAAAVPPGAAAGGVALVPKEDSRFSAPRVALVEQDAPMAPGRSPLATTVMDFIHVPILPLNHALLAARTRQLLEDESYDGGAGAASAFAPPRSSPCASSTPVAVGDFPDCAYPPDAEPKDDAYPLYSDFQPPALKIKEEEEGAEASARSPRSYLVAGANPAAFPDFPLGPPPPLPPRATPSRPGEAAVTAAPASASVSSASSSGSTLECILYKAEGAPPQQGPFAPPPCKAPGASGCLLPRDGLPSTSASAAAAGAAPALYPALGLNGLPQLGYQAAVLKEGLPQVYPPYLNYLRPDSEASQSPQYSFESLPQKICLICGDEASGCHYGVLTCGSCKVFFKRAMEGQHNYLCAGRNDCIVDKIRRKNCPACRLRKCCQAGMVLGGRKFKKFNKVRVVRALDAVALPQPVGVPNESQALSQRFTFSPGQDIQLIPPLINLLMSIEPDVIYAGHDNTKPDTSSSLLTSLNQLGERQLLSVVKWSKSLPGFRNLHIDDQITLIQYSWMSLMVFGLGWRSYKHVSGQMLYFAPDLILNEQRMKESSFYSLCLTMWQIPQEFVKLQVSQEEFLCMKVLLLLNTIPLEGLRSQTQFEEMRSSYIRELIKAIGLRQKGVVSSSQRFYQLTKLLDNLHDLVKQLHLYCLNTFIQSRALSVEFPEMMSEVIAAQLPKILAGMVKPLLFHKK
How it was run: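 Luminescence from ONE-Glo was measured 30 min after reagent addition, following 16 h exposure of HEK293-PR-A-luc cells (3,000/well, plated 5 h earlier) to DMSO-dissolved compounds at 37C; DMSO served as baseline.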

[11] = TOX21_PR_LUC_Followup_Antagonist_viability: Viability Assessment in the Tox21 HEK293 Progesterone Receptor (PR) Antagonism Luciferase Follow-Up Assay (AID 2283940)
How it was run: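 HEK293-PR-A-luc cells kept in charcoal-stripped FBS medium were plated 5 h before compound addition, then exposed 16 h at 37C; viability read as cellular ATP by luciferase luminescence, loss of signal indicating cytotoxicity.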

[12] = TOX21_PR_LUC_Followup_Agonist_viability: Viability Assessment in the Tox21 HEK293 Progesterone Receptor (PR) Agonism Luciferase Follow-Up Assay (AID 2283941);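 further: loss of signal means cytotoxicity so actives lower viability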
How it was run: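 HEK293-PR-A-luc cells, kept in 10% charcoal-stripped FBS medium, were treated with compounds for 16 h at 37C. Viability read as cellular ATP by luciferase-coupled luminescence; loss of signal indicates cytotoxicity.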

[13] = CCTE_Harrill_HTTr_Viability_MCF7: CCTE's 6-hour Cell Viability Assessment for the High-Throughput Transcriptomics (HTTr) Platform, in MCF-7 cells cultured in DMEM + 10% fetal bovine serum, Harrill Lab (AID 2284010; active means hit-call score of the fitted dose curve at least 0.9, where 1 is the maximum; inactive means score below 0.9)
How it was run: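 MCF-7 cells in DMEM + 10% FBS, 384-well, exposed 6 h to an eight-point dilution series. Membrane integrity scored by high-content imaging of propidium iodide exclusion; bidirectional fit versus DMSO.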

Measured: AC50

O=P(O)(OCc1ccccc1)OCc1ccccc1
inactive: [1] | [2] | [3] | [4] | [5] | [7] | [8]
active: [6] 86.9 µM

O=C(O)c1cc(=O)[nH]c(=O)[nH]1
inactive: [1] | [2] | [3] | [4] | [5] | [6] | [7] | [8]

Cc1c(C)n(CCN(C)C)c2ccc(C(=O)OCCN(C)C)cc12
active: [8] 40.2 µM
inactive: [1] | [2] | [3] | [4] | [5] | [6] | [7]

CS(=O)(=O)Nc1ccc([N+](=O)[O-])cc1Oc1ccccc1
inactive: [1] | [2] | [3] | [4] | [5] | [6] | [7] | [8]

CCCCCCCCCCCCCCCCC(C(=O)O)C(O)(CC(=O)O)C(=O)O (stereo unspecified)
active: [3] 42.3 µM | [4] 41.2 µM | [6] 38.7 µM | [7] 34.3 µM
inactive: [1] | [2] | [5] | [8]

O[C@@H](CNC[C@H](O)[C@H]1CCc2cc(F)ccc2O1)[C@@H]1CCc2cc(F)ccc2O1
inactive: [2] | [3] | [4]
active: [1] 34.9 µM | [5] 33.5 µM | [6] 37.1 µM | [7] 43.1 µM | [8] 43.4 µM

C/C(=C(\CCOC(=O)c1ccccc1)SS/C(CCOC(=O)c1ccccc1)=C(/C)N(C=O)Cc1cnc(C)nc1N)N(C=O)Cc1cnc(C)nc1N
inactive: [1] | [2] | [3] | [4] | [5] | [6] | [7] | [8]

CC(C)=CCOc1ccc(/C=C/C(=O)c2ccc(OCC=C(C)C)cc2OCC(=O)O)cc1
active: [1] 8 µM | [2] 6.92 µM | [3] 14.9 µM | [4] 13.8 µM | [5] 7.92 µM | [6] 9.9 µM | [8] 7.21 µM
inactive: [7]

CC(C)C[C@H](NC(=O)[C@H](CCc1ccccc1)NC(=O)CN1CCOCC1)C(=O)N[C@@H](Cc1ccccc1)C(=O)N[C@@H](CC(C)C)C(=O)[C@@]1(C)CO1
active: [1] 0.757 µM | [2] 0.108 µM | [3] 1.09 µM | [4] 0.121 µM | [5] 0.759 µM | [6] 0.203 µM | [7] 1 µM | [8] 0.109 µM | PGR (gene 5241) 8.16 µM
inactive: [9] | [10] | [11]

CSc1nc2cc(Oc3cccc(Cl)c3Cl)c(Cl)cc2[nH]1
active: [1] 14.5 µM | [2] 33.3 µM | [3] 22.6 µM | [4] 33.9 µM | [5] 33.2 µM | [8] 20.5 µM
inactive: [6] | [7]

CC(NCCC(c1ccccc1)c1ccccc1)c1ccccc1 (stereo unspecified)
active: [1] 26.6 µM | [2] 33.9 µM | [5] 32.5 µM | [6] 35.8 µM | [8] 39.4 µM
inactive: [3] | [4] | [7]

COCCOC(=O)C1=C(C)NC(C)=C(C(=O)OC/C=C/c2ccccc2)C1c1cccc([N+](=O)[O-])c1 (stereo unspecified)
active: PGR (gene 5241) 7.18 µM
not listed: [13]
inactive: all other assays above

CCC(C)Nc1ccc(NC(C)CC)cc1 (stereo unspecified)
inactive: [2] | [6] | [8]
active: [1] 15.1 µM | [3] 22.4 µM | [4] 46.8 µM | [5] 19.2 µM | [7] 30.1 µM

Cc1cc(O)c(C(C)(C)C)cc1Sc1cc(C(C)(C)C)c(O)cc1C
active: [1] 13.2 µM | [2] 37.9 µM | [3] 20 µM | [4] 33.4 µM | [5] 14.3 µM | [6] 40.9 µM | [7] 18.1 µM | [8] 31.5 µM

COC(=O)C1=C(C)NC(C)=C(C(=O)OCCCN2CCC(c3ccccc3)(c3ccccc3)CC2)C1c1cccc([N+](=O)[O-])c1 (stereo unspecified)
active: [1] 32.9 µM | [2] 42 µM | [3] 36 µM | [4] 36.8 µM | [5] 28.8 µM | [6] 43.6 µM | [7] 37.4 µM | [8] 42.8 µM

C#C[C@]1(O)CC[C@H]2[C@@H]3CCc4cc(OC5CCCC5)ccc4[C@H]3CC[C@@]21C
active: [7] 37.8 µM | PGR (gene 5241) 16.2 µM
not listed: [13]
inactive: all other assays above

CN(C)[C@@H]1C(=O)C(C(=O)NCN2CCCC2)=C(O)[C@@]2(O)C(=O)C3=C(O)c4c(O)cccc4[C@@](C)(O)C3C[C@@H]12 (stereo partly specified)
inactive: [1] | [2] | [3] | [4] | [5] | [6] | [7] | [8]

CC[C@H]1OC(=O)C[C@@H](O)[C@H](C)[C@@H](O[C@@H]2O[C@H](C)[C@@H](O[C@H]3C[C@@](C)(O)[C@@H](O)[C@H](C)O3)[C@H](N(C)C)[C@H]2O)[C@@H](CC=O)C[C@@H](C)C(=O)/C=C/C(C)=C/[C@@H]1CO[C@@H]1O[C@H](C)[C@@H](O)[C@@H](OC)[C@H]1OC
inactive: [1] | [2] | [3] | [4] | [5] | [6] | [7] | [8]

O=C1Nc2ccc(Cl)cc2[C@@](C#CC2CC2)(C(F)(F)F)O1
active: [1] 37.1 µM | [5] 36.3 µM | [6] 36.7 µM | [7] 38.3 µM | [8] 43.5 µM
not listed: [12]
inactive: all other assays above
